In PubChem BioAssay AID1159580 (chemical genetic matrix, 2015):
In all, about 5,500 compounds went through this assay and about 2,000 (36%) were called active. Roughly 18% stayed inconclusive and do not appear here. No stated cut-off is given here; in the data, active means normalized growth mostly below about 0.91 (no sharp cut-off); inconclusive means no clear call, values can overlap the other calls; inactive means mostly above about 0.92. The list shows a part of the results.

Experiment: chemical genetic growth profiling, strain panel (AID 1159580);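 further: tested at 20 µM; growth read once vehicle control cultures reached saturation at 30 °C; 1 = growth at the plate median or of vehicle wells; lower values mean less growth of the strain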
Details: growth OD

Measured: normalized growth

O=C(O)COc1cc(Cl)c(Cl)cc1Cl
inactive: S. cerevisiae deletion strains, locus YJR075W, strain HOC1, active compounds read low 1.01 | S. cerevisiae deletion strains, locus YKL009W, strain mrt4, active compounds read low 1.05 | S. cerevisiae deletion strains, locus YKL068W, active compounds read low 1.01 | S. cerevisiae deletion strains, locus YKL085W, strain MDH1 (second series), active compounds read low 1.01 | S. cerevisiae deletion strains, locus YKL085W, strain MDH1, active compounds read low 1.01 | S. cerevisiae deletion strains, locus YKL160W, strain elf1, active compounds read low 1 | S. cerevisiae deletion strains, locus YKL190W, strain CNB1, active compounds read low 0.995 | S. cerevisiae deletion strains, locus YKR001C, strain vps1, active compounds read low 1.04 | S. cerevisiae deletion strains, locus YKR026C, strain gcn3, active compounds read low 1 | S. cerevisiae deletion strains, locus YKR091W, strain srl3, active compounds read low 1 | S. cerevisiae deletion strains, locus YLL001W, strain dnm1, active compounds read low 1.01 | S. cerevisiae deletion strains, locus YLL026W, active compounds read low 0.998 | S. cerevisiae deletion strains, locus YLL041C, strain sdh2, active compounds read low 1 | S. cerevisiae deletion strains, locus YLR027C, strain aat2, active compounds read low 1 | S. cerevisiae deletion strains, locus YLR039C, strain RIC1, active compounds read low 1.06 | S. cerevisiae deletion strains, locus YLR058C, strain SHM2, active compounds read low 1.01 | S. cerevisiae deletion strains, locus YLR102C, strain apc9, active compounds read low 1.02 | S. cerevisiae deletion strains, locus YLR113W, strain HOG1, active compounds read low 0.963 | S. cerevisiae deletion strains, locus YLR221C, strain rsa3, active compounds read low 1 | S. cerevisiae deletion strains, locus YLR258W, strain gsy2, active compounds read low 1.01 | S. cerevisiae deletion strains, locus YLR262C, strain YPT6 (second series), active compounds read low 1.01 | S. cerevisiae deletion strains, locus YLR262C, strain YPT6, active compounds read low 1.07 | S. cerevisiae deletion strains, locus YLR268W, strain sec22, active compounds read low 1.02 | S. cerevisiae deletion strains, locus YLR320W, strain mms22, active compounds read low 0.994 | S. cerevisiae deletion strains, locus YLR330W, strain CHS5, active compounds read low 1.01 | S. cerevisiae deletion strains, locus YLR342W, strain FKS1 (second series), active compounds read low 1.02 | S. cerevisiae deletion strains, locus YLR342W, strain FKS1, active compounds read low 0.999 | S. cerevisiae deletion strains, locus YLR357W, strain rsc2, active compounds read low 0.964 | S. cerevisiae deletion strains, locus YLR370C, strain arc18, active compounds read low 1 | S. cerevisiae deletion strains, locus YLR371W, strain rom2, active compounds read low 1.02 | S. cerevisiae deletion strains, locus YLR384C, strain iki3, active compounds read low 1 | S. cerevisiae deletion strains, locus YLR418C, strain cdc73, active compounds read low 1.04 | S. cerevisiae deletion strains, locus YML016C, strain PPZ1, active compounds read low 1.01 | S. cerevisiae deletion strains, locus YML032C, strain rad52, active compounds read low 1.02 | S. cerevisiae deletion strains, locus YML120C, strain ndi1, active compounds read low 0.999 | S. cerevisiae deletion strains, locus YML124C, strain tub3, active compounds read low 1.02 | S. cerevisiae deletion strains, locus YMR058W, strain fet3, active compounds read low 1 | S. cerevisiae deletion strains, locus YMR078C, strain ctf18, active compounds read low 1.03 | S. cerevisiae deletion strains, locus YMR125W, strain sto1, active compounds read low 0.994 | S. cerevisiae deletion strains, locus YMR129W, active compounds read low 1.01 | S. cerevisiae deletion strains, locus YMR205C, strain PFK2, active compounds read low 0.992 | S. cerevisiae deletion strains, locus YMR223W, strain ubp8, active compounds read low 1.02 | S. cerevisiae deletion strains, locus YMR231W, strain pep5, active compounds read low 1.01 | S. cerevisiae deletion strains, locus YMR263W, strain SAP30, active compounds read low 1.01 | S. cerevisiae deletion strains, locus YMR307W, strain GAS1, active compounds read low 1.02 | S. cerevisiae deletion strains, locus YNL067W, strain RPL9B, active compounds read low 1.01 | S. cerevisiae deletion strains, locus YNL071W, strain lat1, active compounds read low 0.994 | S. cerevisiae deletion strains, locus YNL128W, strain TEP1, active compounds read low 1.02 | S. cerevisiae deletion strains, locus YNL153C, strain GIM3, active compounds read low 1 | S. cerevisiae deletion strains, locus YNL183C, strain NPR1, active compounds read low 0.953 | S. cerevisiae deletion strains, locus YNL209W, strain ssb2, active compounds read low 1 | S. cerevisiae deletion strains, locus YNL233W, strain BNI4, active compounds read low 1.01 | S. cerevisiae deletion strains, locus YNL248C, strain rpa49, active compounds read low 0.992 | S. cerevisiae deletion strains, locus YNL250W, strain rad50, active compounds read low 1.03 | S. cerevisiae deletion strains, locus YNL271C, strain bni1, active compounds read low 1.02 | S. cerevisiae deletion strains, locus YNL298W, strain CLA4, active compounds read low 1.03 | S. cerevisiae deletion strains, locus YNL307C, strain MCK1, active compounds read low 1.03 | S. cerevisiae deletion strains, locus YNL322C, strain KRE1 (second series), active compounds read low 0.992 | S. cerevisiae deletion strains, locus YNL322C, strain KRE1, active compounds read low 1.01 | S. cerevisiae deletion strains, locus YNR049C, strain mso1, active compounds read low 0.988 | S. cerevisiae deletion strains, locus YNR052C, strain pop2, active compounds read low 1.01 | S. cerevisiae deletion strains, locus YOL006C, strain TOP1, active compounds read low 1.06 | S. cerevisiae deletion strains, locus YOL012C, strain htz1 1.75 | S. cerevisiae deletion strains, locus YOL147C, strain pex11, active compounds read low 1.02 | S. cerevisiae deletion strains, locus YOR001W, strain rrp6, active compounds read low 1 | S. cerevisiae deletion strains, locus YOR061W, strain CKA2, active compounds read low 1.01 | S. cerevisiae deletion strains, locus YOR069W, strain VPS5, active compounds read low 1.01 | S. cerevisiae deletion strains, locus YOR070C, strain gyp1, active compounds read low 0.991 | S. cerevisiae deletion strains, locus YOR080W, strain dia2, active compounds read low 0.988 | S. cerevisiae deletion strains, locus YOR083W, strain WHI5, active compounds read low 1.01 | S. cerevisiae deletion strains, locus YOR106W, strain vam3, active compounds read low 1.02 | S. cerevisiae deletion strains, locus YOR136W, strain idh2, active compounds read low 1.02 | S. cerevisiae deletion strains, locus YOR144C, strain elg1, active compounds read low 1.03 | S. cerevisiae deletion strains, locus YOR184W, strain ser1, active compounds read low 1.03 | S. cerevisiae deletion strains, locus YOR231W, strain MKK1, active compounds read low 1.01 | S. cerevisiae deletion strains, locus YOR265W, strain rbl2, active compounds read low 0.998 | S. cerevisiae deletion strains, locus YOR270C, strain vph1, active compounds read low 1.02 | S. cerevisiae deletion strains, locus YOR290C, strain snf2, active compounds read low 1.02 | S. cerevisiae deletion strains, locus YOR316C, strain cot1, active compounds read low 1.01 | S. cerevisiae deletion strains, locus YPL051W, strain arl3, active compounds read low 0.999 | S. cerevisiae deletion strains, locus YPL055C, strain LGE1, active compounds read low 1.03 | S. cerevisiae deletion strains, locus YPL078C, strain atp4, active compounds read low 1 | S. cerevisiae deletion strains, locus YPL106C, strain sse1, active compounds read low 0.973 | S. cerevisiae deletion strains, locus YPL240C, strain hsp82, active compounds read low 1 | S. cerevisiae deletion strains, locus YPL241C, strain CIN2, active compounds read low 1.01 | S. cerevisiae deletion strains, locus YPL256C, strain CLN2, active compounds read low 1.04 | S. cerevisiae deletion strains, locus YPR119W, strain clb2, active compounds read low 1.02 | S. cerevisiae deletion strains, locus YPR141C, strain kar3, active compounds read low 1.03 | S. cerevisiae deletion strains, locus YPR163C, strain tif3, active compounds read low 1.02 | S. cerevisiae deletion strains, locus YPR167C, strain met16, active compounds read low 1.02 | S. cerevisiae deletion strains, strain wtn01, active compounds read low 1.02 | S. cerevisiae strains, strain wild type, active compounds read low 1.01
